Measurements taken from the supplement of paper PMC10849652.
The full data set covers some 7,900 targets. This sample favours those with a hit. About 0.6% of all pairs of compound and target were hits.

Experiments:
Assay in all cases: log2 fold change, soluble protein after heating vs DMSO (PISA); higher = thermal stabilisation; K562 cells, 10 uM, 30 min; active = over 0.2 and 3.5 SD of the protein, either way, in both replicates (recomputed)
[1] = compound: NC(=O)Nc1cc(-c2cccc(F)c2)sc1C(=O)N[C@H]1CCCNC1
Summary of the method: (§1)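 Thermal stability values are relative to control samples and come from duplicates. They are expressed as log2 fold changes. For measurement, K562 cells (2×10^6 cells/mL) received 10 μM compound for 30 min, and aliquots were heated for 3 min over 48°C-58°C, pooled, and extracted at 4°C in PBS with 0.5% NP-40. Soluble protein, the supernatant after 21,000xg for 90 min, was quantified by TMTpro 16plex LC-MS/MS with equalised channel sums.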

[2] = compound: NC(=O)c1cnc(N[C@@H]2CCCC[C@@H]2N)nc1Nc1cccc(-n2nccn2)c1
Summary of the method: as §1

[3] = compound: NC1(c2ccc(-c3nc4ccn5c(=O)[nH]nc5c4cc3-c3ccccc3)cc2)CCC1
Summary of the method: as §1

[4] = compound: NCC(=O)Nc1ccc(-n2nc(C(F)(F)F)cc2-c2ccc3c(ccc4ccccc43)c2)cc1
Summary of the method: as §1

entinostat = compound: Nc1ccccc1NC(=O)c1ccc(CNC(=O)OCc2cccnc2)cc1 [entinostat]
Summary of the method: as §1

vorinostat = compound: O=C(CCCCCCC(=O)Nc1ccccc1)NO [vorinostat]
Summary of the method: as §1

citarinostat = compound: O=C(CCCCCCNC(=O)c1cnc(N(c2ccccc2)c2ccccc2Cl)nc1)NO [citarinostat]
Summary of the method: as §1

silmitasertib = compound: O=C(O)c1ccc2c(c1)nc(Nc1cccc(Cl)c1)c1ccncc12 [silmitasertib]
Summary of the method: as §1

[5] = compound: O=C1NC(=O)C(c2cnc3ccccn23)=C1c1cn2c3c(cc(F)cc13)CN(C(=O)N1CCCCC1)CC2
Summary of the method: as §1

[6] = compound: c1cc(OCCN2CCCCC2)cc(-c2n[nH]c3ccc(-c4nnc[nH]4)cc23)c1
Summary of the method: as §1

entospletinib = compound: c1cn2cc(-c3ccc4cn[nH]c4c3)nc(Nc3ccc(N4CCOCC4)cc3)c2n1 [entospletinib]
Summary of the method: as §1

Measured: log2 fold change

PMM1 (UniProt Q92871)
inactive: [1] 0.005 | [2] 0.006 | [3] -0.01 | [4] 0.002 | entinostat -0.021 | vorinostat 0.113 | citarinostat 0.034 | silmitasertib -0.005 | [5] 0.004 | [6] -0.012
active: entospletinib -0.415

PSMC2 (UniProt P35998)
inactive: [1] 0.014 | [2] -0.013 | [3] 0.026 | [4] 0.091 | entinostat -0.025 | vorinostat -0.018 | citarinostat -0.04 | silmitasertib -0.015 | [5] 0.087 | [6] -0.086 | entospletinib 0.02

PSMD8 (UniProt P48556)
inactive: [1] -0.035 | [2] 0.042 | [3] -0.07 | [4] 0.009 | entinostat -0.009 | vorinostat 0.016 | citarinostat -0.015 | silmitasertib 0.007 | [5] 0.019 | [6] -0.101 | entospletinib 0.012

PPP1R12A (UniProt O14974)
active: [1] -0.428
inactive: [2] -0.358 | [3] -0.137 | [4] -0.012 | entinostat 0.041 | vorinostat 0.017 | citarinostat 0.078 | silmitasertib 0.051 | [5] -0.01 | [6] -0.369 | entospletinib -0.045

PRIM2 (UniProt P49643)
inactive: [1] -0.035 | [2] -0.141 | [3] -0.16 | [4] -0.061 | entinostat 0.058 | vorinostat 0.098 | citarinostat 0.135 | silmitasertib 0.033 | [5] -0.096 | [6] -0.018 | entospletinib 0

PIKFYVE (UniProt Q9Y2I7)
Chain of UniProt Q9Y2I7 (Q9Y2I7 whole entry, looked up): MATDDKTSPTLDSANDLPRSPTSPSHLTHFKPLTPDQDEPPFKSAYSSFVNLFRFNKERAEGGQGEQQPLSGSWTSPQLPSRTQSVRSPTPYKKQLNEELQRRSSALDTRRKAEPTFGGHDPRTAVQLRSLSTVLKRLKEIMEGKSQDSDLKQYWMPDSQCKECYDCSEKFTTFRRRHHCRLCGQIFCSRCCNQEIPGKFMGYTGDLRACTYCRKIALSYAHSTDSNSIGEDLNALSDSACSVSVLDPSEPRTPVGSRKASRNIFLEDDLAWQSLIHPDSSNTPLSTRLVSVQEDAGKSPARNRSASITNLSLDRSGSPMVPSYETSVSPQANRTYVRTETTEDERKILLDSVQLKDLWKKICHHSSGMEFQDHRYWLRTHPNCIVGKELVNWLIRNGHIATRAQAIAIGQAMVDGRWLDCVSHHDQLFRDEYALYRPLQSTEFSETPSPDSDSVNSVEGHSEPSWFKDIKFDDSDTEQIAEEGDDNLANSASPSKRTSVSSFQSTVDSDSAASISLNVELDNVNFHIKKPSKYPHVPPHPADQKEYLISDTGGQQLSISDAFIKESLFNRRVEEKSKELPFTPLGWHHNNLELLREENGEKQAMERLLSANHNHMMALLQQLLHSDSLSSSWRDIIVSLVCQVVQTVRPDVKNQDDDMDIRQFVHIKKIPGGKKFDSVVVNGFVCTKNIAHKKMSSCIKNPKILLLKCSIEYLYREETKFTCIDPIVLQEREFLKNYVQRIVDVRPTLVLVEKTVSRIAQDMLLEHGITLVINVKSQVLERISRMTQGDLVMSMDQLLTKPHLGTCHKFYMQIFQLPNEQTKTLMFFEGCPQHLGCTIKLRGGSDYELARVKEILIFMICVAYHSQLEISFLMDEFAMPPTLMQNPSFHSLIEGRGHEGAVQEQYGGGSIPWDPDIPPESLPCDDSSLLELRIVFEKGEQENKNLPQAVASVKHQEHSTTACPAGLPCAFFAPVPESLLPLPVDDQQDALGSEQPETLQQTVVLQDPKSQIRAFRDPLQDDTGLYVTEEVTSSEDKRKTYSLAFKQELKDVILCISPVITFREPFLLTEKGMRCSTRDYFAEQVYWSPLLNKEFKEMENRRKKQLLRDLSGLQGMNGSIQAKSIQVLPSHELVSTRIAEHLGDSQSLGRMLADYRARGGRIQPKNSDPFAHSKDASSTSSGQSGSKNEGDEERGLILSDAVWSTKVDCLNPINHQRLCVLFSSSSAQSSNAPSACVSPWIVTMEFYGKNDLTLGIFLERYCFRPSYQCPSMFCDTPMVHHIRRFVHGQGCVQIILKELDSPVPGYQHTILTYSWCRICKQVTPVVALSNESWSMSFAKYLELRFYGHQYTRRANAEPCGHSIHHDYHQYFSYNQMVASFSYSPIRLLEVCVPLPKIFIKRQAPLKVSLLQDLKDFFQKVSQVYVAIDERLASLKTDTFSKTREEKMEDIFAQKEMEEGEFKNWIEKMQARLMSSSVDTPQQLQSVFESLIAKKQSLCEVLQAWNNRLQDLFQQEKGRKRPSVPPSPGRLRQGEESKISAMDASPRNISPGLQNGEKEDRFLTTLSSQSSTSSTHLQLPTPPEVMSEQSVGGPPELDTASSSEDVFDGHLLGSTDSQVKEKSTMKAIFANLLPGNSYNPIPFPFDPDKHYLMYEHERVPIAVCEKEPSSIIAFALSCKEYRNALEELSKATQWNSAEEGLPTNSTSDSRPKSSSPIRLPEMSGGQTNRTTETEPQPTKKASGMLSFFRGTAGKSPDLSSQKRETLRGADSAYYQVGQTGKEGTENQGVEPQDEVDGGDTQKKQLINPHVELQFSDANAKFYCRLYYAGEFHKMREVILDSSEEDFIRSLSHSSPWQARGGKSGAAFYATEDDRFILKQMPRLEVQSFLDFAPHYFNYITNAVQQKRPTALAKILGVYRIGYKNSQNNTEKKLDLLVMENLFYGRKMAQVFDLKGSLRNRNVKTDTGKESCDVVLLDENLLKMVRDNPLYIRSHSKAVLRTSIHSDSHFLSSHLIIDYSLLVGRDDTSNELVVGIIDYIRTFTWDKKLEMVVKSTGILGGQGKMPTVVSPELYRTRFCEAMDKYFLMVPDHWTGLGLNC
inactive: [1] 0.029 | [2] -0.055 | [3] -0.256 | [4] -0.072 | entinostat 0.09 | vorinostat 0.021 | citarinostat -0.047 | silmitasertib 0.006 | [5] -0.069 | [6] -0.08 | entospletinib 0.003

PSMD12 (UniProt O00232)
inactive: [1] -0.001 | [2] 0.019 | [3] -0.061 | [4] 0.05 | entinostat 0.001 | vorinostat 0.003 | citarinostat -0.012 | silmitasertib -0.024 | [5] 0.045 | [6] -0.09 | entospletinib 0.032

PKM isoform 2 (UniProt P14618)
inactive: [1] 0.123 | [2] 0.175 | [3] -0.063 | [4] 0.116 | entinostat 0.05 | vorinostat -0.195 | citarinostat -0.075 | silmitasertib -0.052 | [5] 0.043 | [6] -0.093 | entospletinib 0.128

PRKAB1 (UniProt Q9Y478)
Chain of UniProt Q9Y478 (Q9Y478 whole entry, looked up): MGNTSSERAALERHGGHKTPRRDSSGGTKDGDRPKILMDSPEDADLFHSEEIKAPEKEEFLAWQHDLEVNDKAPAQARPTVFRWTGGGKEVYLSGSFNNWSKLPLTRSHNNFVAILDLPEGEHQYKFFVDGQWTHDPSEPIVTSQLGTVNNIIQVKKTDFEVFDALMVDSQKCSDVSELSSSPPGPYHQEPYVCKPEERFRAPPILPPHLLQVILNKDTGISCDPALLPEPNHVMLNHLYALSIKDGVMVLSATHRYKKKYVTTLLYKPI
inactive: [1] -0.015 | [2] 0.186 | [3] -0.015 | [4] 0.035 | entinostat 0.056 | vorinostat 0.063 | citarinostat 0.089 | silmitasertib 0 | [5] -0.036 | [6] -0.067 | entospletinib -0.145

POLR3B (UniProt Q9NW08)
Chain of UniProt Q9NW08 (Q9NW08 whole entry, looked up): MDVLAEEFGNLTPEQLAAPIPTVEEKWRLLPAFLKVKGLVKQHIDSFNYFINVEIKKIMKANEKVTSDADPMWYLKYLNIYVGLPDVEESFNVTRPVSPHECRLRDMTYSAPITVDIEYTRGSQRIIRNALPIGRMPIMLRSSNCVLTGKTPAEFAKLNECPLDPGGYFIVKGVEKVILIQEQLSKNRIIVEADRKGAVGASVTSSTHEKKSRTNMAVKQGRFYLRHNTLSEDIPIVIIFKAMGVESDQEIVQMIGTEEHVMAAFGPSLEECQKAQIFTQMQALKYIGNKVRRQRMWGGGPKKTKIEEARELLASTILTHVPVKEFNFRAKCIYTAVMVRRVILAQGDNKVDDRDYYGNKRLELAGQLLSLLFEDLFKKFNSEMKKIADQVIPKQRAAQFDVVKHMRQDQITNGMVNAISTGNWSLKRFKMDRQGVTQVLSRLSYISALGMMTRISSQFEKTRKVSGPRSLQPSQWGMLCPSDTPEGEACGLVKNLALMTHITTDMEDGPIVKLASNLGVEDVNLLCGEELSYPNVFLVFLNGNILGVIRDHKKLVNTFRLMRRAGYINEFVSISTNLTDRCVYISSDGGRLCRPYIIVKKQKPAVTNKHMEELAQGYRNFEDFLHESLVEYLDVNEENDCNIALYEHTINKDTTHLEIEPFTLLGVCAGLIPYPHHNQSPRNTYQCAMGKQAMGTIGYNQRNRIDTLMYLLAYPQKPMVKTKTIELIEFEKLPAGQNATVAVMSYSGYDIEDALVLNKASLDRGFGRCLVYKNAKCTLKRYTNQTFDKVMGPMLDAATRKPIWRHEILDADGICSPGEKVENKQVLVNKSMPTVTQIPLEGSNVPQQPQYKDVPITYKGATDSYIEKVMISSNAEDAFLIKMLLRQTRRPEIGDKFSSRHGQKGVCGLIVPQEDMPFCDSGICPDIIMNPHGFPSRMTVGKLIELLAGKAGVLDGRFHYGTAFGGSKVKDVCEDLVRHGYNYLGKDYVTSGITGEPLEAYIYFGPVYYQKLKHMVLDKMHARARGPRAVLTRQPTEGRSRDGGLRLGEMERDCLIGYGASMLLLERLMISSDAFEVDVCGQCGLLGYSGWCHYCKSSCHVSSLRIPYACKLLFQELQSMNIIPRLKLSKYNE
inactive: [1] -0.05 | [2] 0.017 | [3] -0.124 | [4] -0.009 | entinostat -0.014 | vorinostat 0.088 | citarinostat -0.022 | silmitasertib 0.111 | [5] 0.104 | [6] -0.047 | entospletinib 0

PI4K2A (UniProt Q9BTU6)
inactive: [1] 0.033 | [2] 0.204 | [3] -0.152 | [4] -0.05 | entinostat -0.013 | vorinostat 0.039 | citarinostat 0.072 | silmitasertib -0.012 | [5] -0.05 | [6] 0.003 | entospletinib -0.011

PMPCB (UniProt O75439)
inactive: [1] -0.03 | [2] 0.024 | [3] -0.02 | [4] 0.023 | entinostat -0.043 | vorinostat -0.009 | citarinostat 0.037 | silmitasertib -0.103 | [5] -0.012 | [6] 0.023 | entospletinib -0.043

PCLAF (UniProt Q15004)
Chain of UniProt Q15004 (Q15004 whole entry, looked up): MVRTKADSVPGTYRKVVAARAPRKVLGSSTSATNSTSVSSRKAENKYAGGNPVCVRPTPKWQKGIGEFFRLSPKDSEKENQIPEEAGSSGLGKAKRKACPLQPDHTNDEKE
inactive: [1] -0.007 | [2] 0.035 | [3] 0.109 | [4] 0.012 | entinostat -0.04 | vorinostat -0.045 | citarinostat 0.035 | silmitasertib -0.009 | [5] 0.008 | [6] -0.066 | entospletinib -0.132

PPP6R1 (UniProt Q9UPN7)
inactive: [1] 0.023 | [2] -0.066 | [3] -0.09 | [4] 0.011 | entinostat -0.018 | vorinostat 0.023 | citarinostat 0.054 | silmitasertib 0.013 | [5] -0.055 | [6] -0.05 | entospletinib 0.033

PSMC1 (UniProt P62191)
inactive: [1] 0.011 | [2] 0.029 | [3] 0.014 | [4] 0.043 | entinostat -0.013 | vorinostat -0.013 | citarinostat -0.032 | silmitasertib 0.001 | [5] 0.026 | [6] -0.047 | entospletinib 0.006

PMPCA (UniProt Q10713)
Chain of UniProt Q10713 (Q10713 whole entry, looked up): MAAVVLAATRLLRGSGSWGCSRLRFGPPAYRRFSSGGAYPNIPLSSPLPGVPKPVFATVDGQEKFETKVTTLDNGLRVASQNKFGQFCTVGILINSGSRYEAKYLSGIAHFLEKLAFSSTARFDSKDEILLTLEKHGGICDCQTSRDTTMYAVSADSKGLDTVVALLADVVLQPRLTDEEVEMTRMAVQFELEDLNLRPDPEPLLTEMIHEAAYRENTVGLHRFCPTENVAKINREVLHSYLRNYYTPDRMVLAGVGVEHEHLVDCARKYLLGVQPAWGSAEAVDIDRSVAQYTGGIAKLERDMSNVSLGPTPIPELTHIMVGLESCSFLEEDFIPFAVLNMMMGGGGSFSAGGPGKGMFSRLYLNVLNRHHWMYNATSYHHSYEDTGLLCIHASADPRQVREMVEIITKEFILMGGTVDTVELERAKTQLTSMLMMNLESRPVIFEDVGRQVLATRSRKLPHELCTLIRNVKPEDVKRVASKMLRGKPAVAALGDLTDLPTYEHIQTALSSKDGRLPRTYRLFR
inactive: [1] -0.091 | [2] -0.059 | [3] -0.02 | [4] -0.053 | entinostat -0.018 | vorinostat -0.016 | citarinostat 0.017 | silmitasertib -0.061 | [5] 0.01 | [6] 0.015 | entospletinib -0.046

PCBP1 (UniProt Q15365)
Chain of UniProt Q15365 (Q15365 whole entry, looked up): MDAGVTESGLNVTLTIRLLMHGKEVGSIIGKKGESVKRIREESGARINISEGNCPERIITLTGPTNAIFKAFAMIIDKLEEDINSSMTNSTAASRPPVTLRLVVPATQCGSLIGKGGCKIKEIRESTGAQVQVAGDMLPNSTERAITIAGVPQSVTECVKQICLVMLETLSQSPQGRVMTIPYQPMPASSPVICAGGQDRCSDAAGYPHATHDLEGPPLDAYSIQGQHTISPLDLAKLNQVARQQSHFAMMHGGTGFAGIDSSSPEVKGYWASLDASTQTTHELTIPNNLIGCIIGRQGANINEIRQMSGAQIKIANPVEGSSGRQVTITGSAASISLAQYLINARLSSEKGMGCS
inactive: [1] 0.007 | [2] -0.015 | [3] -0.069 | [4] -0.021 | entinostat 0.044 | vorinostat 0.055 | citarinostat 0.075 | silmitasertib 0.028 | [5] -0.046 | [6] 0.002 | entospletinib -0.042

PRKCQ (UniProt Q04759)
active: [1] -0.337
inactive: [2] -0.135 | [3] -0.198 | [4] -0.052 | entinostat 0.002 | vorinostat 0.035 | citarinostat 0.001 | silmitasertib 0.002 | [5] -0.021 | [6] -0.187 | entospletinib 0.017

PSMA3 (UniProt P25788)
Chain of UniProt P25788 (P25788 whole entry, looked up): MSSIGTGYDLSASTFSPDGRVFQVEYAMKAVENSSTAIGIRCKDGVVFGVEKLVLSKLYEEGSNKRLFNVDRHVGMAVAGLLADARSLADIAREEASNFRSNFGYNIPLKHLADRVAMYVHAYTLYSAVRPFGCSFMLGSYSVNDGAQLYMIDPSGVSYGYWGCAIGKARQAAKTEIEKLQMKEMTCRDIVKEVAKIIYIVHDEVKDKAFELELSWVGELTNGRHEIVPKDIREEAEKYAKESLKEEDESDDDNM
inactive: [1] 0.03 | [2] 0.022 | [3] 0.071 | [4] 0.058 | entinostat -0.027 | vorinostat -0.029 | citarinostat 0.005 | silmitasertib -0.002 | [5] 0.102 | [6] -0.056 | entospletinib 0.009

PLEKHM2 (UniProt Q8IWE5)
inactive: [1] 0.01 | [2] -0.102 | [4] -0.107 | entinostat 0.024 | vorinostat 0.072 | citarinostat 0.109 | silmitasertib -0.058 | [5] -0.009 | [6] -0.125 | entospletinib -0.051
active: [3] -0.315

PELP1 (UniProt Q8IZL8)
inactive: [1] 0.071 | [2] -0.068 | [3] -0.046 | [4] 0.071 | entinostat -0.022 | vorinostat -0.003 | citarinostat 0.038 | silmitasertib 0.078 | [5] -0.084 | [6] -0.027 | entospletinib -0.041

PTGFRN (UniProt Q9P2B2)
inactive: [1] -0.115 | [2] 0.083 | [3] 0.013 | [4] 0.014 | entinostat -0.071 | vorinostat -0.055 | citarinostat 0.021 | silmitasertib -0.006 | [5] -0.007 | [6] -0.104 | entospletinib -0.007

PRKCD (UniProt Q05655)
inactive: [1] -0.086 | [2] -0.05 | [3] -0.081 | [4] -0.031 | entinostat 0.024 | vorinostat 0.031 | citarinostat 0.006 | silmitasertib 0.045 | [5] -0.06 | [6] -0.083 | entospletinib 0.018

POLR2B (UniProt P30876)
inactive: [1] -0.054 | [2] 0.059 | [3] -0.043 | [4] -0.106 | entinostat 0.061 | vorinostat -0.089 | citarinostat 0 | silmitasertib 0.1 | [5] 0.09 | [6] -0.065 | entospletinib 0.193

PIR (UniProt O00625)
Chain of UniProt O00625 (O00625 whole entry, looked up): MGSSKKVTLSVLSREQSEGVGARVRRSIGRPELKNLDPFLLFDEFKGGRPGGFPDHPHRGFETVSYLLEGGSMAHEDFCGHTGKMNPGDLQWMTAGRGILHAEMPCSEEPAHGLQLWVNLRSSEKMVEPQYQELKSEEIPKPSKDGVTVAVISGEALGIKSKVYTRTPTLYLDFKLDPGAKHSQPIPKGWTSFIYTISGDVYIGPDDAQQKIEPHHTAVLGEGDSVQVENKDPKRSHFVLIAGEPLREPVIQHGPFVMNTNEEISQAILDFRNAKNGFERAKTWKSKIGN
active: vorinostat -0.625 | [6] 0.253
inactive: [1] -0.047 | [2] -0.053 | [3] -0.195 | [4] -0.024 | entinostat -0.022 | citarinostat -0.014 | silmitasertib -0.038 | [5] -0.012 | entospletinib 0.028

PGM3 isoform 4 (UniProt O95394)
inactive: [1] -0.039 | [2] -0.118 | [3] -0.147 | [4] -0.063 | entinostat 0.015 | vorinostat 0.061 | citarinostat 0.046 | silmitasertib -0.012 | [5] -0.008 | [6] -0.024 | entospletinib -0.047

PDS5B (UniProt Q9NTI5)
inactive: [1] -0.07 | [2] -0.12 | [3] -0.043 | [4] -0.167 | entinostat -0.036 | vorinostat -0.043 | citarinostat 0.046 | silmitasertib 0.027 | [5] -0.08 | [6] 0.03 | entospletinib -0.055

PIGG (UniProt Q5H8A4)
inactive: [1] -0.046 | [2] -0.032 | [3] -0.06 | [4] 0.052 | entinostat 0.039 | vorinostat -0.104 | citarinostat 0.052 | silmitasertib 0.025 | [5] -0.019 | [6] 0.029 | entospletinib -0.034
